RORg inh: blocks mouse ROR gamma transcriptional activity. P51450. Drosophila S2 Gal4-RORgamma UAS-luciferase reporter, 20 h. Potency, µM (top dose mostly 53.6 µM), actives largely listed as inhibitors. 310,000 tested, 5.4% active; further: nearly all actives have a fitted effect of over 60% in size
Target sequence (P51450 whole entry, looked up, the tested form may be a part): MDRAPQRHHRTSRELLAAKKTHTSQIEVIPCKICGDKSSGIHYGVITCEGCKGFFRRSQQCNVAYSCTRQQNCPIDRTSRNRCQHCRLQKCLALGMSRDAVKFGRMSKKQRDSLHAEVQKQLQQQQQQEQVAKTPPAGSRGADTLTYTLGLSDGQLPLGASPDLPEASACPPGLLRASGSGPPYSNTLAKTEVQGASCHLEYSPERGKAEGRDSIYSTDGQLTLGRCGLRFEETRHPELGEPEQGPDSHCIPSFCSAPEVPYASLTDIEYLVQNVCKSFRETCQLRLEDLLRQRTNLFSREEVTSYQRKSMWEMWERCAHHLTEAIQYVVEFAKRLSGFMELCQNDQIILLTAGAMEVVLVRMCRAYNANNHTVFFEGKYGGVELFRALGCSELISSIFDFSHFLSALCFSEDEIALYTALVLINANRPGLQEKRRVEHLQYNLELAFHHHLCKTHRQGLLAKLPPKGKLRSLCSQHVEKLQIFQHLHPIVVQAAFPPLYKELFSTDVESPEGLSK
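Compounds are pin-transferred onto Drosophila Schneider cells expressing a copper-inducible Gal4–ROR gamma transactivation domain fusion. After 1 hr, copper sulfate is added to 700 uM final; luciferase is read 20 hr later.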
HepG2 viability: kills HepG2 cells in TGF-b inhibitor counter-screen; 410,000 tested, 0.76% active; Potency, µM (series often up to 46.1 µM), most hits filed as cytotoxic; HepG2 CAGA-GFP viability, ATP luminescence, 18 h
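CellTiter-Glo luminescence gave cytotoxicity after 18 hours at 37 degrees C. The cells were HepG2 CAGA-GFP in 1% FBS DMEM, stimulated with 500 pg/mL TGF-beta after compound addition. %Activity was normalised to no-cell wells (complete cell-killing) and DMSO (no toxicity), and curves were fitted and classified.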
Gal4-VP16 FLuc: Gal4-VP16 reporter inhibition counter-screen; Drosophila S2 Gal4-VP16 UAS-luciferase, luminescence, 20 h; Potency, µM (series often up to 53.6 µM), hits mostly inhibitors; 310,000 tested, 3.5% active; AID 2546;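 further: Gal4-VP16 expression switched on by copper sulfate through the metallothionein promoter; nearly all actives have a fitted effect of over 50% in size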
TGFb inhibitor: TGF-b pathway inhibition | HepG2 CAGA-GFP TGF-b/SMAD3 reporter, GFP fluorescence, 18 h; TGF-beta stimulated, 500 pg/mL final | Potency, µM (series often up to 46.1 µM), hits mostly inhibitors | 410,000 tested, 1.2% active | AID 588855; further: nearly all actives have a fitted effect of over 65% in size
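HEPG2 CAGA-GFP cells (1000/well, DMEM with 1% FBS) were pre-incubated 2 h at 37 degrees C, given compound by pin tool, then stimulated with TGF-beta at 500 pg/mL final for 18 h before per-cell GFP fluorescence imaging.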
ATXN2 expr inh: reduces ATXN2 reporter expression in HEK-293 cells. 360,000 tested, 0.72% active. HEK-293 ATXN2-luciferase reporter, luminescence, 24 h. Potency, µM (series often up to 57 µM), hits mostly inhibitors. AID 1745845; further: nearly all actives have a fitted effect of over 55% in size
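ATXN2-luciferase reporter cells (luciferase flanked by upstream and downstream ATXN2 gene portions) were treated 24 h at 37 °C with compounds at up to 57 uM. SteadyGlo luminescence gave expression; GF-AFC fluorescence gave viability.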
ATXN viability: cell viability loss in ATXN counter-screen. S2 cells (HEK-293 line with an ATXN2-luciferase reporter) viability, CellTiter-Fluor protease fluorescence, 24 h. Potency, µM (series often up to 56.7 µM), hits mostly cytotoxic. 400,000 tested, 0.49% active. AID 651635; further: nearly all actives have a fitted effect of over 40% in size
Hits are given with their value; . = inactive; ? = inconclusive; / = no result shown; [ ] = dose if it differs, or a comment. Hits are enriched below; roughly 6.1% of the tested compounds scored in any of these assays. The call rests on the fitted dose curve; in most records, active means well fitted curve in the direction sought with a large enough effect; inconclusive means small, poorly fitted or top-dose-only effect, or another doubt; inactive means no such curve, though single readings can be large; an effect the other way counts as inactive or inconclusive.

SMILES	RORg inh	HepG2 viability	Gal4-VP16 FLuc	TGFb inhibitor	ATXN2 expr inh	ATXN viability
C[C@@H](NC(=O)c1nc[nH]c1C(=O)NCCCCCNC(=O)OC(C)(C)C)c1ccccc1	/	.	/	?	.	?
Cc1cnc(C(=O)O)cn1	.	/	.	/	/	/
C=CCn1c(COc2ccc(Cl)cc2)nnc1SCC(=O)N/N=C/c1cccc(O)c1	.	.	.	?	.	?
S=c1[nH]nc(-c2ccc3ccccc3n2)n1Cc1ccccc1	2.2µM	.	5.6µM	.	.	.
O=S(=O)(CCc1ccccc1)c1nnnn1C1CCCCC1	.	/	.	/	/	/
Cc1ccc(NC(=O)Cn2c(=O)n(-c3ccc(C)cc3)c(=O)c3c2cnn3C)cc1	/	.	/	.	.	.
Cc1ccccc1OCc1occc1C(=O)Nc1cccc(-n2cnnn2)c1	.	.	.	14µM	/	.
COC(=O)N/N=C/c1cc(C)n(-c2ccccc2)c1C	.	.	.	.	/	?
COc1ccc(/C=N/NC(=O)c2cccnc2)cc1CN1CCCc2ccccc21	10µM	.	.	.	.	.
CC(C)(C)C1CCC2(CC1)C(C#N)=C(SCC(=O)Nc1ccccc1)NC(=O)C2C#N (configuration not stated)	.	10µM	?	7.1µM	?	?
COc1cccc(C(=O)Nc2ccc3nc(SCCOc4ccccc4)sc3c2)c1	/	.	/	.	.	.
COc1ccc(CCNC(=O)Cn2cc(S(=O)(=O)Cc3cccc(Cl)c3)c3ccccc32)cc1OC	/	.	/	?	/	/
Cc1nc(-c2ccccn2)nc(N(C)c2ccccc2)c1Cl	0.316µM	.	1.58µM	?	?	.
Nc1nonc1-n1nnc(C(=O)N/N=C/c2cc(Br)cs2)c1-c1ccccc1	6.31µM	.	5.01µM	?	.	.
CC1(C)CC(=O)C2=C(C1)OC1=C(C(=O)CC(C)(C)C1)C2c1ccc(O)c([N+](=O)[O-])c1	.	.	.	.	/	?
CC(C)CCNC(=O)c1ccc2nc(Cc3ccccc3)oc2c1	/	.	/	.	.	.
COc1ccc(-c2cn3c(C)c(C(=O)N4CCCc5ccccc54)sc3n2)cc1	/	.	/	.	?	?
CC1(C(=O)NC2CCCC2)CCN1C(=O)Cc1ccc(-c2ccccc2)cc1 (configuration not stated)	/	.	/	.	.	.
CCOC(=O)c1ccc(NCc2ccc3c(c2)OCO3)cc1	.	.	.	.	.	.
CCC(=O)NC(=S)Nc1cccc(NC(=O)c2ccccc2Cl)c1	11µM	.	.	.	.	.
CC(C)(C)C1CCc2c(sc(NC(=O)c3cc(C4CC4)on3)c2C#N)C1 (configuration not stated)	5.62µM	.	?	.	.	.
S=C(N/N=C1\CCc2ccccc21)NC1CCCCC1	1µM	.	5.6µM	.	/	?
O=C(N/N=C\c1ccc(-c2ccc([N+](=O)[O-])cc2)o1)c1ccc2c(c1)OCO2	.	.	?	.	.	?
CC(=O)c1ccc(C(=O)Nc2nnc(-c3ccc(Cl)cc3)o2)cc1	.	.	2.51µM	.	?	.
Ic1ccc(/C=C2\C=Cc3ccccc32)cc1	/	.	/	.	/	/
SMILES	RORg inh	HepG2 viability	Gal4-VP16 FLuc	TGFb inhibitor	ATXN2 expr inh	ATXN viability
CCNC(=O)CSc1nnc(CN2CCCCCC2=O)n1-c1ccccn1	.	.	.	.	.	.
S=C(NCCc1ccccc1)N/N=C/C1CCCCC1	1.41µM	/	5.62µM	/	/	/
COCCN(Cc1cc2cc(C)c(C)cc2nc1Cl)C(=O)Nc1ccccc1	.	.	?	.	.	.
CCN(CC)c1ccc(N=Nc2ccc(S(=O)(=O)N(C)C)cc2)c(S(=O)(=O)NCC[n+]2ccccc2)c1	/	/	/	/	/	.
COc1ccccc1-c1cc(C(F)(F)F)nc(S(=O)(=O)CCCC(=O)Nc2cc(Br)ccc2O)n1	/	.	/	.	.	.
CCc1ccc(-n2c(SCc3cccc(F)c3)nc3[nH]ncc3c2=O)cc1	/	20µM	/	?	?	?
CC(C)c1ccc(NC(=O)CSC2=Nc3ccccc3C3=NC(CCC(=O)NCc4cccs4)C(=O)N23)cc1 (configuration not stated)	/	.	/	.	/	/
COc1ccc(OC)c(C2C(C(=O)Nc3ccccc3OC)=C(C)Nc3c(C(=O)Nc4ccc(F)cc4)cnn32)c1 (configuration not stated)	/	.	/	?	/	/
Cc1cc(C(=O)NC2CCCc3c2cnn3-c2ccc(C)c(C)c2)n(C)n1 (configuration not stated)	?	.	0.0079µM	.	.	.
CCC(Oc1ccc(Br)cc1Cl)C(=O)Nc1nnc(C2CC2)s1 (configuration not stated)	13µM	.	?	?	.	.
O=C(CSc1nnc(-c2ccc(F)cc2)c2ccccc12)Nc1cccc(Cl)c1	.	.	.	.	.	?
O=C(Nc1cccc2c1CCCC2)c1cc([N+](=O)[O-])ccc1Cl	.	.	.	?	25µM	.
O=C(CSc1nc2c([nH]c3ccccc32)c(=O)n1-c1ccccc1)Nc1cccc(C(F)(F)F)c1	/	.	/	.	/	/
COC(=O)[C@@H]1CCCN1Cc1ccc2c(c1)CN(Cc1ccc(OC)c(C)c1)CCO2	/	/	/	/	/	.
CCC(=O)Nc1nc2ccccc2n1Cc1ccc(C)cc1	0.398µM	.	0.891µM	.	?	?
C/C(=N\Nc1ccc(Cl)c(C(=O)O)c1)c1ccc(Br)s1	.	.	.	.	.	.
CCCN(C(=O)Cn1nc(Cc2cccnc2)c2ccccc2c1=O)c1ccc(C(C)C)cc1	/	12.6µM	/	20µM	/	/
S=c1[nH]c(-c2ccccc2)cn1/N=C/c1ccc(Br)cc1	0.4µM	.	7.1µM	.	.	.
Cn1cc(S(=O)(=O)c2ccc(Cl)cc2)c(=O)c2cc(F)c(N3CCCC3)cc21	/	.	/	.	/	/
O=C(CSC(=S)N1CCCC1)c1ccccc1	10µM	.	?	.	.	.
CN1/C(=C\C(=O)c2ccco2)C(C)(C)c2ccccc21	?	.	10µM	?	.	.
C/C(=N\NC(=S)Nc1ccc(C)cc1)c1cccc(N)c1	2.82µM	.	12.6µM	.	.	.
C/C(=N\NC(=O)c1ccc([N+](=O)[O-])cc1)c1cc2ccccc2oc1=O	16µM	.	?	?	?	.
O=C(N/N=C/c1ccc([N+](=O)[O-])cc1)c1cc(C2CC2)nc2ccccc12	.	.	.	.	?	?
O=C(CSc1c2c(nc3cc(Cl)ccc13)CCCC2)N1CCN(c2ccccc2)CC1	/	.	/	?	/	/
Cc1cc(C)c(OCCCCNCc2ccccc2)c(Cl)c1	.	11µM	.	?	.	/
CC(C)N(Cc1nc(COc2ccccc2)no1)Cc1nccn1C	?	.	.	.	/	.
Cc1noc2ncnc(Sc3ccc(Br)cc3)c12	3.98µM	.	11.2µM	?	.	.

High-throughput results as filed in PubChem BioAssay.
